Data from PubChem BioAssay (EPA / NIEHS).
Records with an inconclusive call do not appear. Activity calls are given as the source filed them. Rule for the calls: active = hit-call score of the fitted dose curve at least 0.9, where 1 is the maximum; inconclusive = response in the unintended direction; inactive = score below 0.9.

Target: Glycogen synthase kinase-3 beta (Homo sapiens) (UniProt P49841)
Assay: NVS_ENZ_hGSK3b: NovaScreen (NVS) Enzymatic Assay for human Glycogen Synthase Kinase-3 beta (GSK3b) (AID 2283165)
Procedure, shortened: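 Recombinant enzyme with specific fluorescent substrate, 1 h, product separated by electrophoretic mobility shift. Primary duplicate screen at 25 uM; actives (e.g. 30% inhibition) followed in singleton concentration-response to 50 uM. Signal loss fitted versus DMSO.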

Chain of Glycogen synthase kinase-3 beta (Homo sapiens) (P49841 whole entry, looked up): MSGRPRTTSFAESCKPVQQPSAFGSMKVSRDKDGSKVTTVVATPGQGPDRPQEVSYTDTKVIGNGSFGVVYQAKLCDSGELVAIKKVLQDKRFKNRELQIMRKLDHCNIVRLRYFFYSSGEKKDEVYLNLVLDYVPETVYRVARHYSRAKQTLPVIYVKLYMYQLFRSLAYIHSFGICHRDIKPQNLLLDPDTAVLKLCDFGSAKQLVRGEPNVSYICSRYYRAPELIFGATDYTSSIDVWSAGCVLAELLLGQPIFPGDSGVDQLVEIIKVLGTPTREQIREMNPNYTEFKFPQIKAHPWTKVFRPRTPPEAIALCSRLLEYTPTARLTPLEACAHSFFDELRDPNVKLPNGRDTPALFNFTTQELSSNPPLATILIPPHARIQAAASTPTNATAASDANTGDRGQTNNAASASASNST

outcome, inactive:
CC(C)c1cccc(C(C)C)c1NC(=O)NS(=O)(=O)c1cc(C(C)(C)O)co1
COC(=O)CCCC(=O)OC
Cc1occc(=O)c1O
Oc1ccc(O)cc1
c1ccc2occc2c1
CCOCCOCCO
CCCC(=O)O
O=C(O)CN(CC(=O)O)CC(=O)O
O=C(Oc1ccccc1)c1cccc(C(=O)Oc2ccccc2)c1
NC1CCCCC1
O=NO
C=CCc1ccc(OC)c(OC)c1
S=c1[nH]c2ccccc2s1
C/C=C/c1ccc(OC)cc1
Nc1nc(=S)c2[nH]cnc2[nH]1
CC1(C)C(=O)NC(=O)N1CO
O=C1OC(c2ccc(O)cc2)(c2ccc(O)cc2)c2ccccc21

Target: human Janus Kinase 2 (Jak2), JAK2 (gene 3717) (UniProt O60674)
Sequence (O60674 whole entry, looked up): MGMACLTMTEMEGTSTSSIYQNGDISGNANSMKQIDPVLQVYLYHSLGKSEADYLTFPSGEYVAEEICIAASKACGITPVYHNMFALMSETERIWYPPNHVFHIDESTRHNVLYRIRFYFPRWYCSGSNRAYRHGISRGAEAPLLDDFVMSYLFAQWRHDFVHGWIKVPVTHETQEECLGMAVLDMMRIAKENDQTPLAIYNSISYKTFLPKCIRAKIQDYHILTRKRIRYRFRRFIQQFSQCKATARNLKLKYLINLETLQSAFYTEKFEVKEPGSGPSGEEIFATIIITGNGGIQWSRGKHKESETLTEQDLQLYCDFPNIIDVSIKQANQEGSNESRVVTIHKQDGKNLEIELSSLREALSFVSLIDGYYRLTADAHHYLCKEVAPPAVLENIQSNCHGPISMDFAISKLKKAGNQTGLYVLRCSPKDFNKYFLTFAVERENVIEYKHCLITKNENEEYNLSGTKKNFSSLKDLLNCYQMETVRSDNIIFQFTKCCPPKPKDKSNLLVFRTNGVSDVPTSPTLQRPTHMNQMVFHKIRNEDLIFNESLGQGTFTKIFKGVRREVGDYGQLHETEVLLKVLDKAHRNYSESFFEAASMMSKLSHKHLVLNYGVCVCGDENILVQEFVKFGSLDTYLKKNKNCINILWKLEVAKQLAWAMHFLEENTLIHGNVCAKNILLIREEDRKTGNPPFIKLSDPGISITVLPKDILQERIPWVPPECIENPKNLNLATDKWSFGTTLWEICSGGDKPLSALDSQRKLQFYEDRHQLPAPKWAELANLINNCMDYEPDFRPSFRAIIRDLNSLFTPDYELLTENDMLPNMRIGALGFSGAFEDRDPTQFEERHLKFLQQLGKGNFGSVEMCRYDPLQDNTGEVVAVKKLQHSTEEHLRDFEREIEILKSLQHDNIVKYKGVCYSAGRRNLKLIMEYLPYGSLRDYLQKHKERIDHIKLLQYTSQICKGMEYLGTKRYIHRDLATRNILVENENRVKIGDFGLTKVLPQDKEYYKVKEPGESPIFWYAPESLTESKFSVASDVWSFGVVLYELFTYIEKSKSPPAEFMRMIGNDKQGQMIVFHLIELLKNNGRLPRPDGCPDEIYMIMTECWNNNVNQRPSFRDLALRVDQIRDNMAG
Assay: NVS_ENZ_hJak2: NovaScreen (NVS) Enzymatic Assay for human Janus Kinase 2 (Jak2) (AID 2283169)
Procedure, shortened: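 Cell-free recombinant human JAK2 enzyme activity assay, fluorescence/electrophoretic mobility shift read 1 h after dosing. Screened in duplicate at 25 uM, then concentration-response up to 50 uM; activity as signal loss relative to DMSO.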

outcome, inactive:
CC(C)COC(=O)CCCCC(=O)OCC(C)C
O=C(Oc1ccccc1)c1cccc(C(=O)Oc2ccccc2)c1
CC(C)NCC(O)c1ccc(O)c(O)c1 (stereo not drawn)
O=C1NC(=O)C(c2ccccc2)(c2ccccc2)N1
O=C(O)CC(O)(CC(=O)O)C(=O)O
CCCCCCCCCCCCCCCCO
